Inconclusive results are not listed. The source made the active and inactive calls. Calls come from the whole dose curve; as a rule, active = well fitted cell-killing curve with a large enough effect; inconclusive = small, poorly fitted or top-dose-only effect; inactive = flat fitted curve, though single readings scatter.

The assay in a line: Cell Viability - LYMP2-014 (AID 983).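 Note: cells exposed to compound for 24 h at 37 °C; nearly all actives have a fitted effect of over 50% in size.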 Particulars: LYMP2-014 lymphoblastoid cells, viability qHTS; series mostly up to 92.2 µM. The text has this:
NIH Chemical Genomics Center [NCGC]
NIH Molecular Libraries Screening Centers Network [MLSCN]
National Institutes of Environmental Health Sciences [NIEHS]
National Toxicology Program [NTP]
We have developed a 1536-well cell-based assay for quantitative high throughput screening (qHTS) against a number of cell lines to determine in vitro cytotoxicity of small molecules. This particular assay uses a human lymphoblastoid cell line (LYMP2-014) purchased from Coriell Institute for Medical Research.
NCGC Assay Protocol Summary:
The CellTiter-Glo luminescent cell viability assay (Promega) is a homogeneous method to measure the number of viable cells in culture. The end point readout of this assay is based on quantitation of intracellular ATP, an indicator of metabolic activity, using the luciferase reaction. Luciferase catalyzes the oxidation of beetle Luciferin to oxyluciferin and light in the presence of ATP. The luminescent signal is proportional to amount of ATP present.
Using the CellTiter-Glo luminescent cell viability assay, the amount of cellular ATP was measured in the lymphoblastoid cell line with complete culture medium following compound treatment for 24 hours. The assay was performed in opaque white Kalypsys 1536-well plates. In the screen, tetraoctylammonium bromide was used as positive control. Library compounds were measured for their ability to cause acute toxicity in the cell line, as reflected by a decrease in intracellular ATP levels, in a concentration-dependent manner. […] AC50 values were determined from concentration-response data modeled with the standard Hill equation.
qHTS protocol for CellTiter Glo lymphoblastoid cellular assay
[Step] [Parameter] [Value] [Description]
1. Reagent; 5 uL; 2500 lymphoblastoid cells/well
2. Time; 5 hr; 37 C incubation
4. Controls; 23 nL; Tetraoctylammonium bromide 6.4pM to 92 uM
5. Time; 24 hr; 37 C incubation
6. Reagent; 5 uL; CellTiter Glo reagent
7. Time; 30 min; Room Temperature
8. Detection; Luminescence; Viewlux plate reader
Keywords: cell viability, cytotoxicity, lymphoblastoid cell line, luminescence, NTPHTS, NTPHTS_NCGC, NIEHS, DSSTox, MLSMR, MLSCN, NIH Roadmap, qHTS, NCGC
For orientation: In qHTS, concentration-response curves come from the screen itself.
`CC(=O)NS(=O)(=O)c1ccc(N)cc1`: the result was inactive. Take `CC(=O)OCC(COC(C)=O)OC(C)=O`: the compound was called inactive. As for `CCCCOC(=O)c1ccc(N)cc1`, the entry is “inactive”; as for `CC1CC(OC(=O)c2ccccc2O)CC(C)(C)C1` (stereo unspecified), “inactive”; as for `Nc1ccc(S(=O)(=O)c2ccc(N)cc2)cc1`, “inactive”. For `O=C(O)CCCCC1CCSS1` (stereo unspecified), the outcome was inactive. The value for `CCCC(O)C(CC)CO` (stereo unspecified) was “inactive”. For the compound `O=C1C(c2[nH]c3ccccc3c2O)=Nc2ccccc21`, the outcome was inactive. As for `COc1ccc(O)cc1`, the entry is “inactive”; as for `CCCCCC(N)=O`, “inactive”. In the case of `CC(=O)Nc1ccccc1`, the compound was called inactive. As for `O=C(c1ccccc1)C(O)c1ccccc1` (stereo unspecified), the compound was called inactive. The value for `Cc1cc(C)nc(NS(=O)(=O)c2ccc(N)cc2)n1` was “inactive”; that for `Cc1c(N(C)C)c(=O)n(-c2ccccc2)n1C` was “inactive”; that for `FC(F)(F)C(Cl)Br` (stereo unspecified) was “inactive”. As for `CC(=O)Nc1ccc(C(=O)O)cc1`, the entry is “inactive”. The value for `CC(=O)Nc1cccc(O)c1` was “inactive”; that for `CCCCCCCC(=O)OCC(COC(=O)CCCCCCC)OC(=O)CCCCCCC` was “inactive”. `C=CCNC(N)=S`: the compound was classed as inactive. The value for `CCN(CC)C(=O)c1cccc(C)c1` was “inactive”; that for `Cc1cc(=O)[nH]c(=S)[nH]1` was “inactive”.

For the origin of these results see PubChem BioAssay (NCATS).
